Among the test systems are NCI-H23 lung; NCI-H226 lung; NCI-H322M lung; HOP-62 NSCLC; NCI-H460 lung; HOP-92 NSCLC; NCI-H522 lung; A549/ATCC NSCLC; 786-0 renal; COLO 205 colon; DU-145 prostate; K-562 leukemia; MALME-3M melanoma; MDA-MB-231 breast; RXF 393 renal; SF-268 CNS; SF-295 CNS; SF-539 CNS; UACC-257 melanoma; M14 melanoma.
What all share (assay): NCI-60 one-dose screen, 48 h (100 = growth as untreated, 0 = no growth, -100 = all killed)
What all share (settings): 10 µM unless noted

Where “and” joins values, the source holds several entries; their conditions need not be identical. Equal entries are not always repeated. About 83,000 compounds went through this panel and 20% of them were active in at least one assay; those are over-represented in the sample as a whole.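 Cell lines were cultured in 96-well plates, exposed to a single compound concentration, and assessed for percent growth 48 hours later.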 Calls of active or inactive are those of the source. How the source made its calls: active means growth percent below 10; inactive means the rest.

Consider `CN(C)C(=O)c1cc2cnc(Nc3ccc(-c4csc5c(=S)cc(N6CCOCC6)oc45)cc3)nc2n1C1CCCC1`, for which the growth with NCI-H23 lung is 7.49% (active); in the test with NCI-H226 lung it was 15.8% (inactive); in the test on NCI-H322M lung it was 18.4% (inactive); with HOP-62 NSCLC it was 6.1% (active); with NCI-H460 lung, 3.26% (active); with HOP-92 NSCLC, -5.69% (active). Besides, the growth is 4.24% (active) in the test on NCI-H522 lung; 5.94% (active) with A549/ATCC NSCLC; 9.52% (active) with 786-0 renal; -33.9% (active) in the test on COLO 205 colon; 16.9% (inactive) in the test with DU-145 prostate; 10% (inactive) in the test on K-562 leukemia. Besides, the growth is 17.8% (inactive) in the test with MALME-3M melanoma; 10.2% (inactive) in the test on MDA-MB-231 breast; -53.9% (active) in the test with RXF 393 renal; 11.1% (inactive) with SF-268 CNS; 1.23% (active) with SF-295 CNS; -24.5% (active) in the test with SF-539 CNS. For the same compound, the figures for the growth with UACC-257 melanoma and in the test with M14 melanoma were 4.13% (active) and 7.51% (active), respectively.
Consider `CCN1CCN(CC(=O)Nc2nc3ccc(NCc4ccc(C)cc4)cc3s2)CC1`, for which the growth in the test on NCI-H23 lung is 72.6% (inactive); with NCI-H226 lung, 72% (inactive); with NCI-H322M lung, 87.6% (inactive); in the test on HOP-62 NSCLC it was 78.5% (inactive); with NCI-H460 lung, 44.5% (inactive); in the test on HOP-92 NSCLC, 39% (inactive). The growth was 93.7% (inactive) in the test on NCI-H522 lung; 73.4% (inactive) in the test on A549/ATCC NSCLC; 68% (inactive) with 786-0 renal; 16.3% (inactive) with COLO 205 colon; 84.3% (inactive) in the test on DU-145 prostate; -0.543% (active) in the test on K-562 leukemia. Further, the growth with MALME-3M melanoma was -41.5% (active); in the test with MDA-MB-231 breast, 59.1% (inactive); in the test with RXF 393 renal it was 56.1% (inactive); in the test with SF-268 CNS it was 73.5% (inactive); in the test on SF-295 CNS it was 88.2% (inactive); in the test with SF-539 CNS, 22.2% (inactive). Further, the growth in the test with UACC-257 melanoma is 34% (inactive); in the test with M14 melanoma, -44% (active).
Turning to `O=C(/C=C/c1ccc([N+](=O)[O-])cc1)c1ccccc1`, the growth was 93.2% (inactive) with NCI-H23 lung; 85% (inactive) in the test with NCI-H226 lung; 102% (inactive) in the test on NCI-H322M lung; 83% (inactive) with HOP-62 NSCLC; 105% (inactive) in the test with NCI-H460 lung; 75.9% (inactive) in the test on HOP-92 NSCLC. For the same compound, the growth in the test with NCI-H522 lung was 70.4% (inactive); in the test with A549/ATCC NSCLC, 83.3% (inactive); with 786-0 renal it was 89.1% (inactive); with COLO 205 colon, 87.2% (inactive); in the test on DU-145 prostate it was 97.3% (inactive); with K-562 leukemia it was 44.1% (inactive). Moreover, the growth in the test on MALME-3M melanoma was 107% (inactive); in the test with MDA-MB-231 breast it was 102% (inactive); in the test with RXF 393 renal, 91.1% (inactive); in the test on SF-268 CNS, 92% (inactive); in the test on SF-295 CNS it was 93.4% (inactive); in the test on SF-539 CNS, 92.3% (inactive). The results for the growth in the test on UACC-257 melanoma and in the test on M14 melanoma were 89.1% (inactive) and 92.2% (inactive), respectively.
Turning to `CN(C)c1ccc2nc3ccc(=O)cc-3sc2c1`, the growth with NCI-H23 lung was 11.1% (inactive) and 22% (inactive); in the test with NCI-H226 lung, 71.8% (inactive); in the test with NCI-H322M lung, 49.7% (inactive) and 70% (inactive); in the test with HOP-62 NSCLC, 35.5% (inactive) and 60.7% (inactive); with NCI-H460 lung, 19% (inactive) and 34.1% (inactive); with HOP-92 NSCLC, 49% (inactive) and 61% (inactive). Also, the growth in the test on NCI-H522 lung was -10.8% (active) and 41.5% (inactive); in the test with A549/ATCC NSCLC, 1.33% (active) and 35.9% (inactive); in the test with 786-0 renal, 57.1% (inactive) and 43.7% (inactive); in the test with COLO 205 colon it was -10.2% (active) and 5.66% (active); in the test on DU-145 prostate, 35.7% (inactive) and 51.2% (inactive); in the test with K-562 leukemia it was 20.4% (inactive) and 23% (inactive). Moreover, the growth was 1.88% (active) and 22.1% (inactive) in the test on MALME-3M melanoma; 30.4% (inactive) and 43% (inactive) in the test with MDA-MB-231 breast; 52.2% (inactive) and 82% (inactive) with RXF 393 renal; 52.9% (inactive) and 63% (inactive) with SF-268 CNS; 6.09% (active) and -15.3% (active) with SF-295 CNS; 10.3% (inactive) and 1.75% (active) in the test with SF-539 CNS. The growth in the test with UACC-257 melanoma is -21.8% (active) and 24.8% (inactive); in the test on M14 melanoma, 9.73% (active) and 7.61% (active).
As to `COc1ccc(/C=C/C(=O)c2cc3c(N)c(C(=O)Nc4ccccc4Cl)sc3nc2C)cc1`, the growth was 52.3% (inactive) with NCI-H23 lung; 27.4% (inactive) in the test with NCI-H226 lung; 62.3% (inactive) with NCI-H322M lung; 45.3% (inactive) in the test with HOP-62 NSCLC; 32.6% (inactive) in the test with NCI-H460 lung; 9.45% (active) with HOP-92 NSCLC. For the same compound, the growth is 15.4% (inactive) in the test on NCI-H522 lung; 33.8% (inactive) with A549/ATCC NSCLC; -20.4% (active) in the test on 786-0 renal; 69.8% (inactive) with COLO 205 colon; 46.3% (inactive) in the test with DU-145 prostate; 38.9% (inactive) with K-562 leukemia. For the same compound, the growth in the test on MALME-3M melanoma was 21% (inactive); with MDA-MB-231 breast, 33.8% (inactive); in the test with RXF 393 renal it was -3.54% (active); in the test with SF-268 CNS it was 53.3% (inactive); in the test with SF-295 CNS it was 48.5% (inactive); in the test on SF-539 CNS, 36.2% (inactive). Besides, the growth in the test on UACC-257 melanoma is 63.8% (inactive); in the test on M14 melanoma it was 12.1% (inactive).
On to `Cc1cccc(-c2nnc(SCC(=O)Nc3ncc(Cc4ccccc4)s3)n2N2C(=O)CSC2=S)c1`, for which the growth in the test on NCI-H23 lung was 36.7% (inactive); in the test on NCI-H226 lung, 31.5% (inactive); in the test with NCI-H322M lung it was 40.1% (inactive); in the test on HOP-62 NSCLC, 30.3% (inactive); with NCI-H460 lung, 20% (inactive); in the test on HOP-92 NSCLC, 8.49% (active). Moreover, the growth in the test with NCI-H522 lung is 34.5% (inactive); in the test on A549/ATCC NSCLC it was 7.99% (active); in the test with 786-0 renal, 29.8% (inactive); in the test with COLO 205 colon, 66.6% (inactive); in the test with DU-145 prostate it was 43.3% (inactive); in the test on K-562 leukemia, 77.6% (inactive). For the same compound, the growth is 20.6% (inactive) in the test on MALME-3M melanoma; 10% (inactive) in the test on MDA-MB-231 breast; 54.7% (inactive) in the test with RXF 393 renal; 78.3% (inactive) in the test with SF-268 CNS; 77.7% (inactive) with SF-295 CNS; 36.6% (inactive) with SF-539 CNS. The growth in the test on UACC-257 melanoma is 64.4% (inactive); in the test with M14 melanoma it was 51.1% (inactive).
Take `O=S(=O)(Nc1cc(Sc2cccc3cccnc23)c(O)c2ccccc12)c1ccc(F)cc1`: the growth with NCI-H23 lung was 17.7% (inactive); with NCI-H226 lung, 44.3% (inactive); in the test with NCI-H322M lung, 31.7% (inactive); in the test with HOP-62 NSCLC it was 44.7% (inactive); in the test on NCI-H460 lung it was 4.76% (active); with HOP-92 NSCLC it was 4.76% (active). In addition, the growth is -48.7% (active) in the test on NCI-H522 lung; 11.9% (inactive) in the test with A549/ATCC NSCLC; 2.18% (active) with 786-0 renal; -64.6% (active) in the test on COLO 205 colon; -25.4% (active) with DU-145 prostate; -20.1% (active) in the test with K-562 leukemia. In addition, the growth was -14% (active) in the test with MALME-3M melanoma; 19.6% (inactive) with MDA-MB-231 breast; -5.08% (active) with RXF 393 renal; 8.15% (active) in the test on SF-268 CNS; 22.1% (inactive) in the test with SF-295 CNS; -15.6% (active) in the test on SF-539 CNS. In addition, the growth is -24.8% (active) in the test with UACC-257 melanoma and -42.8% (active) in the test on M14 melanoma.
